Records with an inconclusive call do not appear. Calls of active or inactive are those of the source. How the source made its calls, unless noted: active means hit-call score of the fitted dose curve at least 0.9, where 1 is the maximum; inactive means score below 0.9.
Legend:
[1] = target: Retinoic acid receptor RXR-alpha (Homo sapiens) (UniProt P19793); test: ATG_RXRa_TRANS: Attagene TRANS-FACTORIAL HepG2 Assay for human Retinoid X Receptor alpha (RXRa) (AID 2283012; active means hit-call score of the fitted dose curve at least 0.9, where 1 is the maximum)
Retinoic acid receptor RXR-alpha (Homo sapiens), sequence (P19793 whole entry, looked up, the tested form may be a part): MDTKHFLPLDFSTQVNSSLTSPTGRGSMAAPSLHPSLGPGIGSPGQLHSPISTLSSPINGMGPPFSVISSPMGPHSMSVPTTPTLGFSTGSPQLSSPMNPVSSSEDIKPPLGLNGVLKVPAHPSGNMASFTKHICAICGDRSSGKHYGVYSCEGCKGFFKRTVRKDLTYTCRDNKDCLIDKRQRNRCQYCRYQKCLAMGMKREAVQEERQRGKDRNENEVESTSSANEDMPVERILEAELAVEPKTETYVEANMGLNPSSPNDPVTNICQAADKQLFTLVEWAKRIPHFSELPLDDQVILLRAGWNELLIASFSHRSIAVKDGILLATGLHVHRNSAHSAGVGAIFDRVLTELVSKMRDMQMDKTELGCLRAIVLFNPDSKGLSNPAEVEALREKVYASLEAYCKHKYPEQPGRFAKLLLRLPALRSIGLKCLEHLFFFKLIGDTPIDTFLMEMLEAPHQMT
In short: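 Transient transfection of human HepG2 with multiple GAL4-UAS reporter constructs; 24 h compound exposure; total RNA isolated, reverse-transcribed, PCR-amplified, 6-FAM labelled, HpaI-cut, resolved by capillary electrophoresis. Positive-direction fit versus DMSO.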

[2] = target: human Retinoid X Receptor beta (RXRb), RXRB (gene 6257) (UniProt P28702); test: ATG_RXRb_TRANS: Attagene TRANS-FACTORIAL HepG2 Assay for human Retinoid X Receptor beta (RXRb) (AID 2283013; active means hit-call score of the fitted dose curve at least 0.9, where 1 is the maximum)
human Retinoid X Receptor beta (RXRb), RXRB (gene 6257), sequence (P28702 whole entry, looked up, the tested form may be a part): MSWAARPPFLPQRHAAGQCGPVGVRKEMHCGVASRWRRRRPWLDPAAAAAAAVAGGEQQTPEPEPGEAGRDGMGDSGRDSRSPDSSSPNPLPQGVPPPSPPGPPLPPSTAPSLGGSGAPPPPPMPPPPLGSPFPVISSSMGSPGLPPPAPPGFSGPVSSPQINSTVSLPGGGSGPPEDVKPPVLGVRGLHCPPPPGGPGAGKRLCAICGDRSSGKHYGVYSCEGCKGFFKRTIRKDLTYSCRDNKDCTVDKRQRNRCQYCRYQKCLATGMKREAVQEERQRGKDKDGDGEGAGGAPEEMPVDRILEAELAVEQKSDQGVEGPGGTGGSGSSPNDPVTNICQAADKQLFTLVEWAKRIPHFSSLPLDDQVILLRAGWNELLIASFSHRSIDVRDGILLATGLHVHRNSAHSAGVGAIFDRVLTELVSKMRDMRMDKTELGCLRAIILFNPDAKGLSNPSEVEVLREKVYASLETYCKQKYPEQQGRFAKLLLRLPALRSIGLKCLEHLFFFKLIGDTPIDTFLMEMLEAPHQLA
In short: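 Transfect HepG2 with GAL4-UAS multi-reporter constructs (chimeric NR-Gal4, TRANS format); dose compound 24 h; isolate RNA, RT-PCR, FAM primer extension, HpaI digest; quantify by capillary electrophoresis; positive direction vs DMSO.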

[3] = target: human Thyroid Receptor alpha (THRa1), THRA (gene 7067) (UniProt P10827); test: ATG_THRa1_TRANS: Attagene TRANS-FACTORIAL HepG2 Assay for human Thyroid Receptor alpha (THRa1) (AID 2283014; active means hit-call score of the fitted dose curve at least 0.9, where 1 is the maximum)
human Thyroid Receptor alpha (THRa1), THRA (gene 7067), sequence (P10827 whole entry, looked up, the tested form may be a part): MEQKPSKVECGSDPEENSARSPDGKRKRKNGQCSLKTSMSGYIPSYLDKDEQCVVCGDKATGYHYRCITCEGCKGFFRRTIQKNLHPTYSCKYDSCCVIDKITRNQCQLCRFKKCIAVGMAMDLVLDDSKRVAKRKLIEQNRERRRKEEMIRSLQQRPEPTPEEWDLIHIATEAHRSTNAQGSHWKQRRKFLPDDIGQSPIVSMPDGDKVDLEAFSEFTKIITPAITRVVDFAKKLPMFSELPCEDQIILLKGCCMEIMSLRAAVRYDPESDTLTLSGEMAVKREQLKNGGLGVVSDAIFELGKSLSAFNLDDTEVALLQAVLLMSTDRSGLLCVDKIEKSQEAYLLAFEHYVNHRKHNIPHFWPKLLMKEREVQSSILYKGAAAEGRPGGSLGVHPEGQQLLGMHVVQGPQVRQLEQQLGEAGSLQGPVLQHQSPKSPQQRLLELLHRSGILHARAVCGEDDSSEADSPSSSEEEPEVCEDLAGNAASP
In short: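 Transient HepG2 transfection, NR-Gal4 chimera driving GAL4-UAS reporters; 24 h compound exposure; total RNA, oligo(dT) RT, PCR, fluorescent primer extension, capillary electrophoresis. Upward direction vs DMSO control.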

[4] = read-out: E-selectin (Homo sapiens) (UniProt P16581); test: BSK_3C_Eselectin: BioMAP Diversity Plus: 3C Assay for Eselectin Biomarker Activity (AID 2283015); settings: primary human endothelial cells (HUVEC); actives raise or lower the signal
In short: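 HUVEC, 3C stimulation; compound exposure 24 h; E-selectin by ELISA; gain- or loss-of-signal fitted bidirectionally vs DMSO baseline.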

[5] = read-out: Interleukin-1 alpha (IL1a), IL1A (gene 3552); test: BSK_BE3C_IL1a: BioMAP Diversity Plus: BE3C Assay for Interleukin-1 alpha (IL1a) Biomarker Activity (AID 2283016); settings: primary human bronchial epithelial cells; actives raise or lower the signal
In short: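 BE3C primary human bronchial epithelium; cpd 24 h; IL-1a by ELISA; bidirectional fit vs DMSO; parallel SRB (0.1% SRB, 10% TCA fix, 560 nm) for cytotoxicity.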

[6] = read-out: Monocyte Chemoattractant Protein-1 (MCP1), CCL2 (gene 6347); test: BSK_3C_MCP1: BioMAP Diversity Plus: 3C Assay for Monocyte Chemoattractant Protein-1 (MCP1) Biomarker Activity (AID 2283017); settings: primary human endothelial cells (HUVEC); actives raise or lower the signal
In short: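 HUVEC, 3C system; 24 h chemical exposure; MCP-1 by ELISA; bidirectional curve fit vs DMSO baseline.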

[7] = read-out: Monocyte Chemoattractant Protein-1 (MCP1), CCL2 (gene 6347); test: BSK_4H_MCP1: BioMAP Diversity Plus: 4H Assay for Monocyte Chemoattractant Protein-1 (MCP1) Biomarker Activity (AID 2283018); settings: primary human endothelial cells (HUVEC); actives raise or lower the signal
In short: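 ELISA read-out of MCP-1 from human vascular endothelial primary cells taken at 24 hours after compound exposure. Activity was fitted in both directions relative to DMSO, which served as negative control.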

[8] = read-out: Human Leukocyte Antigen - DR isotype (HLADR), HLA-DRA (gene 3122); test: BSK_3C_HLADR: BioMAP Diversity Plus: 3C Assay for Human Leukocyte Antigen - DR isotype (HLADR) Biomarker Activity (AID 2283019); settings: primary human endothelial cells (HUVEC); actives raise or lower the signal
In short: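 HUVEC, 3C stimulation, 24 h post-dose; HLA-DR by ELISA; bidirectional curve fit vs DMSO baseline; gain or loss of signal scored.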

[9] = read-out: Interleukin-8 (IL8), CXCL8 (gene 3576); test: BSK_3C_IL8: BioMAP Diversity Plus: 3C Assay for Interleukin-8 (IL8) Biomarker Activity (AID 2283020); settings: primary human endothelial cells (HUVEC); actives raise or lower the signal
In short: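 ELISA read-out of IL-8 from human umbilical vein endothelium, measured 24 h after chemical dosing. Activity is expressed relative to DMSO negative control, with both increases and decreases fitted.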

[10] = read-out: Monokine induced gamma interferon (MIG), CXCL9 (gene 4283); test: BSK_3C_MIG: BioMAP Diversity Plus: 3C Assay for Monokine induced gamma interferon (MIG) Biomarker Activity (AID 2283021); settings: primary human endothelial cells (HUVEC); actives raise or lower the signal
In short: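 Read-out is ELISA detection of MIG on human umbilical vein endothelial cells, taken 24 h after dosing. Gain or loss of signal was scored relative to DMSO controls using bidirectional curve fitting.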

[11] = BSK_3C_SRB: Viability Assessment in the BioMAP Diversity Plus: 3C Assay (AID 2283023); settings: primary human endothelial cells (HUVEC);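 further: fitted both ways against DMSO so a hit may be signal rise or drop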
In short: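 HUVEC, 24 h post-dose; 10% TCA fix, 0.1% SRB stain, A560 nm. Bidirectional curve fit vs DMSO negative control.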

[12] = read-out: Matrix Metallopeptidase 1 (MMP1), MMP1 (gene 4312); test: BSK_BE3C_MMP1: BioMAP Diversity Plus: BE3C Assay for Matrix Metallopeptidase 1 (MMP1) Biomarker Activity (AID 2283024); settings: primary human bronchial epithelial cells; actives raise or lower the signal
In short: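 Human bronchial epithelial cells (BE3C system) exposed to compound for 24 h; MMP1 then quantified by ELISA. Activity was fitted in both directions relative to DMSO.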

[13] = BSK_3C_Vis: BioMAP Diversity Plus: 3C Assay for Morphology Visualization (AID 2283025); settings: primary human endothelial cells (HUVEC);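 further: fitted both ways so gain or loss versus DMSO counts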;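 on AC50: light microscopy image of cell morphology used as background control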
In short: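 Chemicals were added to primary human umbilical vein endothelium, cells were incubated 24 h, and morphology was then visualized by light microscopy. Gain or loss of signal was fitted bidirectionally relative to DMSO.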

[14] = read-out: Pselectin, SELP (gene 6403); test: BSK_4H_Pselectin: BioMAP Diversity Plus: 4H Assay for Pselectin Biomarker Activity (AID 2283026); settings: primary human endothelial cells (HUVEC); actives raise or lower the signal
In short: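 ELISA read-out of P-selectin on human umbilical vein endothelium after 24 h of dosing. Values derive from bidirectional fitting relative to DMSO. Parallel SRB protein staining flagged overt cytotoxicity.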

[15] = BSK_4H_SRB: Viability Assessment in the BioMAP Diversity Plus: 4H Assay (AID 2283027); settings: primary human endothelial cells (HUVEC);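 further: cells exposed to compound for 24 h before staining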
In short: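 Absorbance at 560 nm of SRB-stained total protein served as the viability read-out in confluent primary human umbilical vein endothelium 24 h after chemical treatment. Curves were fitted bidirectionally against DMSO as negative control.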

[16] = BSK_BE3C_SRB: Viability Assessment in the BioMAP Diversity Plus: BE3C Assay (AID 2283028); settings: primary human bronchial epithelial cells
In short: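 Primary human bronchial epithelium; chemical dosing, 24 h; 10% TCA fix, 0.1% SRB stain, A560; bidirectional fit vs DMSO baseline.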

[17] = read-out: Thrombomodulin, THBD (gene 7056); test: BSK_3C_Thrombomodulin: BioMAP Diversity Plus: 3C Assay for Thrombomodulin Biomarker Activity (AID 2283029); settings: primary human endothelial cells (HUVEC); actives raise or lower the signal
In short: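 Read-out is ELISA of thrombomodulin on human umbilical vein endothelium 24 h after chemical dosing. Gain or loss of signal is scored relative to DMSO. Overt cytotoxicity is checked in parallel cultures by sulforhodamine B staining.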

[18] = read-out: Urokinase-type plasminogen activator receptor (uPAR), PLAUR (gene 5329); test: BSK_4H_uPAR: BioMAP Diversity Plus: 4H Assay for Urokinase-type plasminogen activator receptor (uPAR) Biomarker Activity (AID 2283030); settings: primary human endothelial cells (HUVEC); actives raise or lower the signal
In short: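 HUVEC, 24 h post-dose; uPAR by ELISA; bidirectional fit vs DMSO baseline.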

[19] = read-out: Vascular endothelial growth factor receptor 2 (Homo sapiens) (UniProt P35968); test: BSK_4H_VEGFRII: BioMAP Diversity Plus: 4H Assay for Vascular endothelial growth factor receptor 2 (VEGFR2) Biomarker Activity (AID 2283031); settings: primary human endothelial cells (HUVEC); actives raise or lower the signal
In short: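 HUVEC (human primary), 4H system; 24 h post-dose; VEGFRII by ELISA; bidirectional curve fit vs DMSO baseline; gain or loss of signal scored.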

[20] = target: human Vitamin D Receptor (VDR), VDR (gene 7421) (UniProt P11473); test: ATG_VDR_TRANS: Attagene TRANS-FACTORIAL HepG2 Assay for human Vitamin D Receptor (VDR) (AID 2283022; active means hit-call score of the fitted dose curve at least 0.9, where 1 is the maximum)
human Vitamin D Receptor (VDR), VDR (gene 7421), sequence (P11473 whole entry, looked up, the tested form may be a part): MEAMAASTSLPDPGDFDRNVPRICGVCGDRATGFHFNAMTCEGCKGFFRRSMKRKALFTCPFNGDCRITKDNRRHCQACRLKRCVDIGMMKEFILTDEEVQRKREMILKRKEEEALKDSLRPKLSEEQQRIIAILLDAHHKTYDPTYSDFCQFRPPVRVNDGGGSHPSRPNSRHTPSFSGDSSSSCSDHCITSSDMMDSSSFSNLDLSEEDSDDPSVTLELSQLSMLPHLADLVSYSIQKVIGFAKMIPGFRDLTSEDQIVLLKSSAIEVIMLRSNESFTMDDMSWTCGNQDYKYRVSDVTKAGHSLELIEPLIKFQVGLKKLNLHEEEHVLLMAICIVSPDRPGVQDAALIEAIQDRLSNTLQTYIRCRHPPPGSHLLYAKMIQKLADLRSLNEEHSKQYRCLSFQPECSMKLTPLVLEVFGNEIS
In short: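 RT-PCR/capillary electrophoresis read-out of reporter mRNA induction in transiently transfected HepG2; 24 h dosing; chimeric NR-Gal4 (TRANS format); gain-of-signal fit against DMSO baseline.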

Measured: AC50

E-selectin (Homo sapiens), sequence (P16581 whole entry, looked up): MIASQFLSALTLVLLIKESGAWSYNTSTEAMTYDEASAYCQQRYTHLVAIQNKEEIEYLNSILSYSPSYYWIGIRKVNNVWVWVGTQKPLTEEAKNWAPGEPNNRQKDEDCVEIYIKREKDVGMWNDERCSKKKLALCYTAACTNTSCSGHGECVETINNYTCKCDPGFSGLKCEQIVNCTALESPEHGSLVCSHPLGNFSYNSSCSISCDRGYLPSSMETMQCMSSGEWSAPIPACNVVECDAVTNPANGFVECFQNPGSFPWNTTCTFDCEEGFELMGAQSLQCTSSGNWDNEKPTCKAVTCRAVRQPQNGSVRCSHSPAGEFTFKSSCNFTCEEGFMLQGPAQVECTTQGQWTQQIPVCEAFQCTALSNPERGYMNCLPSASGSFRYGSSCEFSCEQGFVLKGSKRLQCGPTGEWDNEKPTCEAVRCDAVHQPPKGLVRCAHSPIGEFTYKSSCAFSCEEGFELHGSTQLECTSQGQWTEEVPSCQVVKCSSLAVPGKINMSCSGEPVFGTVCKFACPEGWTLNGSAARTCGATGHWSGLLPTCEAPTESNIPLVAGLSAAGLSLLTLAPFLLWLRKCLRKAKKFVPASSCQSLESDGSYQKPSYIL

CCCCc1nc2cccnc2n1Cc1ccc(-c2ccccc2-c2nnn[nH]2)cc1
active: [3] 21.4 µM | [12] 6.21 µM
inactive: [1] | [2] | [4] | [5] | [6] | [7] | [8] | [9] | [10] | [11] | [13] | [14] | [15] | [16] | [17] | [18] | [19]

CC(=O)O
inactive: [1] | [2] | [3] | [4] | [5] | [6] | [7] | [8] | [9] | [10] | [11] | [12] | [13] | [14] | [15] | [16] | [17] | [18] | [19]

CC(C)(O)c1ccc(CNC(=O)c2cccnc2Oc2ccc(F)cc2)cc1
inactive: [1] | [2] | [3] | [4] | [5] | [6] | [7] | [8] | [9] | [10] | [11] | [12] | [13] | [14] | [15] | [16] | [17] | [18] | [19]

C=CCc1ccc(OC)c(OC)c1
active: [2] 65.4 µM
inactive: [1] | [4] | [5] | [6] | [7] | [8] | [9] | [10] | [20] | [11] | [12] | [13] | [14] | [16] | [17] | [18] | [19]

O=C(O)c1cccnc1
inactive: [1] | [2] | [3] | [4] | [5] | [6] | [7] | [8] | [9] | [10] | [11] | [12] | [13] | [14] | [16] | [17] | [18] | [19]

CS(=O)(=O)c1ccc([C@@H](C[C@H]2CCC(=O)C2)C(=O)Nc2cnccn2)cc1Cl
inactive: [1] | [2] | [4] | [5] | [6] | [7] | [8] | [9] | [10] | [20] | [11] | [12] | [13] | [14] | [15] | [16] | [17] | [18] | [19]

O=C1O[C@H]([C@H](O)CO)C(O)=C1O
inactive: [1] | [2] | [3] | [4] | [5] | [6] | [7] | [8] | [9] | [10] | [11] | [12] | [13] | [14] | [15] | [16] | [17] | [18] | [19]

Nc1nc(=S)c2[nH]cnc2[nH]1
inactive: [1] | [2] | [3] | [4] | [5] | [6] | [7] | [8] | [9] | [10] | [11] | [12] | [13] | [14] | [15] | [16] | [17] | [18] | [19]

NCCOCCOCCN
inactive: [1] | [2] | [4] | [5] | [6] | [7] | [8] | [9] | [10] | [20] | [11] | [12] | [13] | [14] | [16] | [17] | [18] | [19]

CCc1nc(N)nc(N)c1-c1ccc(Cl)cc1
inactive: [1] | [2] | [4] | [5] | [6] | [7] | [8] | [9] | [10] | [20] | [11] | [12] | [13] | [14] | [15] | [16] | [17] | [18] | [19]

CN(C)C(=O)NC1(c2ccccc2)CCN(CCC[C@]2(c3ccc(Cl)c(Cl)c3)CCCN(C(=O)c3ccccc3)C2)CC1
active: [1] 3.94 µM | [2] 4.3 µM | [6] 7.06 µM | [9] 7.16 µM | [11] 6.65 µM | [13] 9.81 µM
inactive: [3] | [4] | [5] | [7] | [8] | [10] | [12] | [14] | [16] | [17] | [18] | [19]

COC(=O)[C@H]1[C@H]2C[C@@H]3c4[nH]c5cc(OC)ccc5c4CCN3C[C@H]2C[C@@H](OC(=O)c2cc(OC)c(OC)c(OC)c2)[C@@H]1OC
inactive: [1] | [2] | [3] | [10] | [12] | [16] | [17] | [19]
active: [4] 16.9 µM | [6] 16.9 µM | [7] 5.85 µM | [8] 25.8 µM | [9] 16.9 µM | [11] 24.9 µM | [14] 25.6 µM

O=C1CCCCC1
inactive: [1] | [2] | [4] | [5] | [6] | [7] | [8] | [9] | [10] | [20] | [11] | [12] | [13] | [14] | [16] | [17] | [18] | [19]
active: [3] 48.4 µM

O=C(O)CN(CC(=O)O)CC(=O)O
inactive: [1] | [2] | [4] | [5] | [6] | [7] | [8] | [9] | [10] | [20] | [11] | [12] | [13] | [14] | [15] | [16] | [17] | [18] | [19]

Reference: PubChem BioAssay (EPA / NIEHS)
